From PubChem BioAssay AID371 (SRMLSC, 2006)
Hit rate of the full screen: of about 3,300 compounds, about 280 (8.5%) were called active.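 Rule for the calls: active = mean growth inhibition over the two runs of 50% or more; inactive = mean growth inhibition under 50%.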 The sample as a whole holds a higher share of actives than the screen did.

assay: A549 NSCLC cell proliferation inhibitors – ATP luminescence, human non-small cell lung line, primary screen (AID 371); details: at 10 µM, stronger effect = higher value;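 note: compound exposure lasted 72 h before the ATP read; 0% = untreated cell signal and 100% = no luminescence left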

Growth inhibition, inactive:
Nc1nc(NC(=O)Cc2ccccc2)nn1-c1ccccc1 6.96%
O=C(O)c1ccc(COc2c(F)c(F)c(F)c(F)c2F)o1 3.65%
C[C@]12CC[C@@H]3c4ccc(OS(=O)(=O)O)cc4CC[C@H]3[C@@H]1CCC2=O -4%
NC(=O)CSc1nnc2n(-c3ccccc3)c(=O)c3c4c(sc3n12)CCCCC4 46%
Cc1nnc2n(Cc3ccccc3)c(=O)c3c4c(sc3n12)CN(Cc1ccccc1)CC4 40.6%
CC(C)C1Cc2c(C#N)c(N)n(C)c(=S)c2CO1 (stereo not drawn) 11.2%
COc1ccc([C@@H]2Sc3ccccc3N(CCN(C)C)C(=O)[C@@H]2OC(C)=O)cc1 15.1%
C#CCSC1=C(C#N)C(c2cccs2)C(C(=O)OCC)=C(C)N1 (stereo not drawn) 47.5%
Cc1cc(N/C=C/C(=O)c2cccc3ccccc23)no1 40.5%
Cn1c(NCc2cccnc2)nc2c1c(=O)n(Cc1ccccc1F)c(=O)n2C 18.8%
CCOC(=O)C1CCN(c2ncnc3c2cnn3-c2ccc(OC)cc2)CC1 4.94%
CCN1CCc2c(C#N)c(N3CCCCC3)nc(N3CCOCC3)c2C1 4.36%
Cc1c(NC(=O)C(CC(=O)O)NCc2ccco2)c(=O)n(-c2ccccc2)n1C (stereo not drawn) 5.55%
CSc1nc(NC(C)=O)nc(C)c1Cl 3.88%
CC1=C(C(=O)Nc2ccccc2)C(c2ccncc2)C(C#N)=C(SCC(=O)NC(C)C)N1 (stereo not drawn) 6.59%
CC1(C)CC(=O)C=C(N=CC2=C(O)CC(C)(C)CC2=O)C1 1.19%
CCOC(=O)c1cnc(SC2CC(=O)N(c3cccc(OC)c3)C2=O)nc1N (stereo not drawn) -4.72%
CN(C)CCCn1c(NC(=O)C2CCCCC2)nc2ccccc21 1.53%
Clc1cccc(-c2nn3c(COc4ccccc4)nnc3s2)c1 -1.72%
CCCCc1nc(NCCN2CCOCC2)c(C#N)c2c1COC(C)(C)C2 1.05%
c1ccc2c(c1)[nH]c1c(N3CCC4(CC3)OCCO4)ncnc12 34%
C=CCSc1nnc2n(-c3ccccc3OC)c(=O)c3c4c(sc3n12)CCC4 19.2%
Cc1ccc(S(=O)(=O)/C(C#N)=C/c2c(N3CCN(C)CC3)nc3c(C)cccn3c2=O)cc1 -1.01%
COCCCNC(=O)c1c(N)n(/N=C/c2cccnc2)c2nc3ccccc3nc12 4.43%
O=C(Nc1ccccc1C(=O)NCCCn1ccnc1)c1ccccc1 -0.68%
Cc1sc(-n2c(C)cc(/C=N/n3cnnc3)c2C)c(C#N)c1C 19.6%
CCOc1ccc(C2/C(=C(/O)c3ccc(OC)cc3)C(=O)C(=O)N2c2cc(C)on2)cc1OC (stereo not drawn) -9.53%
COC(=O)c1[nH]c2cc(OC)ccc2c1NC(=O)CCN1CCCC(C)(C)C1 -5.32%
COc1ccccc1C1/C(=C(/O)c2ccc(C)cc2)C(=O)C(=O)N1CCN1CCOCC1 (stereo not drawn) 2.55%
COc1cc(-c2nn3c(-c4ccccn4)nnc3s2)cc(OC)c1OC -8.06%
Cc1cc(C)n(C(=O)CNC(=O)CCc2ccccc2)n1 -2.74%
COC(=O)C(NC(=O)c1ccco1)(Nc1ccc(Br)cn1)C(F)(F)F (stereo not drawn) 22.7%
C=CCN(C(=O)CCC(=O)O)C1CC(=O)N(c2ccc(OCCC)cc2)C1=O (stereo not drawn) 34.7%
Clc1ccc(-n2ncc3c(NCc4cccs4)ncnc32)cc1 20.6%
COC(=O)c1[nH]c2cc(OC)ccc2c1NC(=O)CN1CCC(C(N)=O)CC1 -2.17%
CCOc1ccc(C2=Nn3c(nnc3-c3ccccn3)SC2)cc1 42.3%
CCSc1nnc(NC(=O)C(C(F)(F)F)C(F)(F)F)s1 7.68%
C=CCOc1nc2c(c(=O)n(Cc3ccc(Cl)c(Cl)c3)c(=O)n2C)n1C 35.1%
COc1cccc(C2=CC(c3ccccc3)n3ncnc3N2)c1 (stereo not drawn) 11.9%
CN1CCN(c2nc3c(c(=O)n(C)c(=O)n3C)n2Cc2cccc3ccccc23)CC1 -7.28%
Cn1c(=O)c2c(nc(NCc3ccco3)n2Cc2ccc(Cl)cc2Cl)n(C)c1=O 0.48%
CCCCNC(=O)C(C#N)c1nc2ccccc2nc1N1CCN(Cc2ccc3c(c2)OCO3)CC1 (stereo not drawn) 11.1%
COc1cccc2c(=O)c(SC(F)(F)C(F)C(F)(F)F)c(C)[nH]c12 (stereo not drawn) 46.7%
CC(=O)Nc1cc2c(cc1Br)OCCO2 -4.42%
Oc1ccc(Br)cc1CNn1cnnc1 3.94%
Nc1nnnn1N=C1CCCCC1 -2.31%
CC1(C)Cc2c(sc3nc(SCC(=O)NCc4ccco4)n(-c4ccccc4)c(=O)c23)CS1 22.8%
COc1cc(C)nc(Oc2ccc(OCCOc3ccc(C)cc3)nn2)n1 6.13%
COC(=O)c1ccc(CSc2ncnc3c2sc2nc(N4CCOCC4)c4c(c23)CCCC4)o1 -12.8%
CCCc1[nH]n(-c2nc3ccccc3s2)c(=O)c1C=NCCN1CCOCC1 3.16%
CCCC(CCC(=O)Nc1ccc(C(=O)OC)cc1)C(=O)O (stereo not drawn) 5.31%
Cc1ccc(-c2ccccc2NC(=O)C2C3C=CC(C3)C2C(=O)O)o1 (stereo not drawn) 1.09%
c1cncc(Oc2cccc(Oc3cccnc3)c2)c1 20.7%
COCc1[nH]nc2c1C(c1cccc(OC)c1)C(C#N)=C(N)O2 (stereo not drawn) 8.14%
CC1(C)CC(=O)C(CCCN2C(=O)c3ccccc3C2=O)C(=O)C1 0.69%
CCCCCCSC1=C(C#N)C(c2ccccc2)CC(=O)N1 (stereo not drawn) 17.1%
CCOc1ccc(C2=Nn3c(nnc3-c3cccnc3)SC2)cc1 22.4%
CCc1ccccc1NC(=O)CSC1=C(C#N)C(c2ccc(O)c(OC)c2)C2=C(CCCC2=O)N1 (stereo not drawn) 35%
COc1ccc(N2CCN(C3CC(=O)NC3=O)CC2)cc1 (stereo not drawn) 1.16%
FC(F)(F)c1cccc(-n2cccc2/C=N/n2cnnc2)c1 9.69%
O=c1[nH]c(CN2CCCCC2)nc2c1C1(CCCCC1)Cc1ccccc1-2 -4.24%
COCCNc1oc(-c2ccc(F)cc2)nc1C#N 2.78%
O=C(NCCO)C1(c2ccccc2)CCCC1 0.3%
CCc1cccc(C)c1N(C(=O)Cn1c(=O)[nH]c2ccccc21)C(C)COC (stereo not drawn) 17.6%
CN1Cc2c(N3CCOCC3)nc(SCc3ccccc3)c(C#N)c2CC1(C)C 45.5%
Cc1ccc(-n2ncc3c(N4CCN(c5ccccc5)CC4)ncnc32)c(C)c1 32.8%
CCOC(=O)COn1c(=O)c(-c2ccc(OC)c(OC)c2)[n+]([O-])c2ccccc21 4.28%
COc1ccc(C(CC(=O)N2CCOCC2)C(C)C)cc1 (stereo not drawn) -4.83%
O=C(O)/C=C/c1ccc(O)c(O)c1 -1.3%
Cc1ccc(Cn2ncc3c(N4CCOCC4)ncnc32)cc1 19.4%
CC(C(=O)N1CCCCC1)N1C(=O)c2ccccc2C1=O (stereo not drawn) -14.3%
CCN(CC)CCCN1C(=O)C(=O)/C(=C(/O)c2ccc(OC)cc2)C1c1ccco1 (stereo not drawn) 1.94%
Cc1ccc(-c2nnc(-c3ccccc3)o2)cc1Br 10.3%
Nc1nonc1-c1noc(-c2ccccc2)n1 8.32%
CCC(=O)N(Cc1cccs1)C1CCOC(C)(C)C1 (stereo not drawn) 3.04%
COc1cccc(/C(O)=C2\C(=O)C(=O)N(c3ccccn3)C2c2ccccc2OC)c1 (stereo not drawn) 6.79%
N#Cc1nc(-c2ccccc2Cl)oc1N1CCCCC1 25.2%
C=CCc1cccc(/C=N/n2cnnc2)c1O 2.3%
Cn1c(=O)n(C)c2cc(C(=O)c3ccccc3)ccc21 5.5%
O=c1[nH]cnc2c1cnn2Cc1ccccc1 -3.92%
COC(=O)c1ccc(=O)n(Cc2ccc3c(c2)OCO3)c1 8.75%
CCN1CCN(c2nc3c(C)cccn3c(=O)c2/C=C(\C#N)S(=O)(=O)c2ccc(C)cc2)CC1 1.14%

Growth inhibition, active:
O=C(NC1CCCCC1)N1CCSC1=Nc1ccccc1 83.3%
COc1cccc(C2=CC(c3ccccc3)n3nnnc3N2)c1 (stereo not drawn) 72.7%
Cc1nnc(NCc2n[nH]c(=O)c3ccccc23)c2ccccc12 69.7%
Cc1cc(C)n(S(=O)(=O)/C=C/c2ccccc2)n1 68.5%
COc1cc([C@@H]2c3cc4c(cc3[C@H](O)[C@H]3COC(=O)[C@H]23)OCO4)cc(OC)c1OC 66.9%
Cc1ccc(C(=O)CSC2=C(C#N)C(c3ccco3)C3=C(CCCC3=O)N2)cc1 (stereo not drawn) 76.4%
COC(=O)Nc1nc2ccc(Sc3ccccc3)cc2[nH]1 81.7%
O=C1c2ccccc2-c2onc3ccc(NCc4ccco4)c1c23 50.2%
CN1CCN(CCCN2c3ccccc3Sc3ccc(C(F)(F)F)cc32)CC1 93.1%
N/C(=N\c1nc2ccccc2o1)NC(=O)c1ccccc1NC(=O)c1ccccc1 69.5%
O=C(Nc1nc(NC(=O)c2ccco2)n(-c2ccccc2)n1)c1ccccc1 82.7%
COC(=O)c1[nH]c2cc(OC)ccc2c1NC(=O)CN1CCN(c2cccc(C)c2)C(C)C1 (stereo not drawn) 68%
N#Cc1c(NCCN)nc(NCc2ccccc2)c2c1CCN(Cc1ccccc1)C2 91.8%
CCOC(=O)C1=C(C)NC(C)=C(C(=O)OC)C1c1cccc(Cl)c1Cl (stereo not drawn) 79.5%
O=c1[nH]c(-c2ccccn2)nc2ccccc12 57.6%
CCCSc1nnc(NC(=O)Nc2ccc(F)cc2)s1 70.3%
